Shown are actives, neighbours in structure and some others; about 3% of the full set was active somewhere.
pS6 MEF inh – mTORC1 pathway inhibition measured by phospho-rpS6. Tsc2-/- p53-/- MEF, phospho-rpS6 immunofluorescence/PI, 24 h. Potency, µM (doses to about 38.3 µM), actives largely listed as inhibitors. hit rate 0.78% among 44,000. AID 493208; also: nearly all actives have a fitted effect of over 50% in size
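Plate MEFs (Tsc2-/-, p53-/-, empty vector) in DMEM/10% FBS; after 24 h add compound, incubate 24 h at 37 degree Celsius; fix in PFA/TX-100, block, stain phospho-rpS6 and 10 uM PI; scan at 488 nm; report % positive cells.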
S16 F2sN tox – toxic to S16 Pmp22-F2sN Schwann cells; hit rate 0.48% among 43,000; S16 Pmp22-F2sN Schwann cells viability, CellTiter-Glo, 24 h; Potency, µM (top dose mostly 57.5 µM), actives largely listed as cytotoxic; also: nearly all actives have a fitted effect of over 65% in size
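Used to flag compounds lowering reporter output through toxicity, this quantitative HTS measures ATP-based CellTiter-Glo luminescence in S16 Pmp22-F2sN Schwann cells after 24 h compound exposure at 37C.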
p53null 32C tox – selectivity test: cytotoxicity in p53 null cells, permissive temperature. H1299-neo p53 null cells, ATP luminescence, 24 h, 32C. Potency, µM (doses to about 46.1 µM), actives largely listed as cytotoxic. hit rate 0.62% among 55,000. AID 903; also: nearly all actives have a fitted effect of over 55% in size
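Cells lacking p53 (H1299-neo) are plated at 600 per well and allowed to settle overnight at 37C. Test compounds (up to 46 uM) are added and held 24 hours at 32C, then ATP is quantified by luminescence.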
p53null 39C kill – kills p53 null cells at the nonpermissive temperature; H1299 p53-null (neo) cells, 39C, ATPlite viability, 24 h; Potency, µM (doses to about 46.1 µM), hits mostly cytotoxic; hit rate 0.97% among 55,000; also: nearly all actives have a fitted effect of over 50% in size
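H1299 lung cancer cells, p53-null (H1299-neo) or expressing p53 A138V (H1299-p53A138V), were plated overnight at 37C, then exposed to compounds at up to 46 uM for 24 hr at 39C. Viability was read by ATP-based luminescence.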
PMP22 txn – PMP22 gene transcription modulation. S16 Pmp22-F2sN Schwann cells (luciferase reporters placed in the Pmp22 gene), FLuc/NLuc coincidence luminescence, 24 h. Potency, µM (top dose mostly 57.5 µM), most hits filed as inhibitors. hit rate 2% among 43,000. AID 1508649; active = clear falling dose curves in both reporters; inconclusive = both reporters move, but less clearly or upward; inactive = either reporter flat; the % is the NLuc reporter signal
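S16 Schwann cells carrying FLuc/NLuc coincidence reporter in the Pmp22 3' UTR treated with compound 24 h at 37C; FLuc then NLuc luminescence read sequentially by dual-luciferase reagents.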
SKOV3 invasion – blocks SKOV3ip1 adhesion and invasion in omental model; SKOV3ip1-GFP adhesion/invasion on 3D omental model, fluorescence; Potency, µM (top dose mostly 45.8 µM), hits mostly inhibitors; hit rate 0.1% among 46,000; also: nearly all actives have a fitted effect of over 65% in size
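Primary human omental fibroblast/mesothelial 3D culture pre-formed 48 h. SKOV3ip1-GFP cells added with compounds (0.36-46 umol/L), incubated 2 h RT/16 h 37 C, fixed; GFP cells quantified at 488/509 nm.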
Large screens that a line does not name were inactive. Unless noted, calls follow the shape of the dose curve; as a rule, active = well fitted curve in the direction sought with a large enough effect; inconclusive = small, poorly fitted or top-dose-only effect, or another doubt; inactive = no such curve, though single readings can be large; an effect the other way counts as inactive or inconclusive.

Cc1ccc(CNC(=O)c2nc(SCc3ccc(C)cc3)ncc2Cl)cc1	PMP22 txn inconclusive
CC(=O)N[C@@H]1[C@H](O[C@@H]2c3ccc(c(Cl)c3)Oc3cc4cc(c3O[C@H]3O[C@H](CO)[C@@H](O)[C@H](O)[C@H]3NC(=O)CCCCCCCC(C)C)Oc3ccc(cc3Cl)C[C@H]3NC(=O)[C@H](N)c5ccc(O)c(c5)Oc5cc(O)cc(c5)[C@H](NC3=O)C(=O)N[C@H]4C(=O)N[C@H]3C(=O)N[C@@H]2C(=O)N[C@@H](C(=O)O)c2cc(O)cc(O[C@H]4O[C@H](CO)[C@@H](O)[C@H](O)[C@H]4O)c2-c2cc3ccc2O)O[C@H](CO)[C@@H](O)[C@@H]1O	none (no result: pS6 MEF inh, S16 F2sN tox, p53null 32C tox, p53null 39C kill, PMP22 txn)
COc1ccccc1Cn1cc(C(=O)c2ccc(Cl)cc2)c(=O)c2ccccc21	pS6 MEF inh 3.3µM, S16 F2sN tox inconclusive, p53null 39C kill inconclusive, PMP22 txn inconclusive, SKOV3 invasion inconclusive
Cc1cnc(Nc2ccc(OCCN3CCCC3)cc2)nc1Nc1cccc(S(=O)(=O)NC(C)(C)C)c1	none (no result: pS6 MEF inh, S16 F2sN tox, p53null 32C tox, p53null 39C kill, PMP22 txn)
CC(=O)N1CCCc2cc(S(=O)(=O)N(CCN(C)C)Cc3ccccc3)ccc21	p53null 39C kill 10µM
NC1CCC(Nc2nc(Nc3ccc(C(=O)N4CCCCC4)cc3)c3ncn(-c4cccc(F)c4)c3n2)CC1 (stereo unspecified)	none (no result: pS6 MEF inh, S16 F2sN tox, p53null 32C tox, p53null 39C kill, PMP22 txn)
CCc1ccc(-c2[nH]nc3nc(-c4cc(OC)ccc4OC)cc(C(=O)O)c23)cc1	pS6 MEF inh inconclusive, p53null 32C tox 10µM, p53null 39C kill 4µM
CCN(Cc1ccccc1)C(=O)Cn1c(=O)n(-c2cccc(C)c2)c(=O)c2c1c1cc(OC)ccc1n2C	PMP22 txn inconclusive
Cc1cc(C(=O)NOCCO)c(Nc2ccc(I)cc2F)n(C)c1=O	none (no result: pS6 MEF inh, S16 F2sN tox, p53null 32C tox, p53null 39C kill, PMP22 txn)
CCN(CC)CCn1c(=N)n(CCOc2ccccc2Cl)c2ccccc21	pS6 MEF inh 5.85µM, S16 F2sN tox 28.2µM, p53null 39C kill 3.16µM, PMP22 txn inconclusive, SKOV3 invasion inconclusive
CC1=C(C(=O)Nc2ccccc2)C(c2ccc(F)cc2)n2nc(SCc3cc(C)ccc3C)nc2N1 (stereo unspecified)	none
CN1C(=O)c2ccccc2Sc2ccc(NC(=O)c3ccc(C(F)(F)F)cc3)cc21	PMP22 txn 11.3µM
CCOc1ccccc1NC(=O)c1c(NCc2ccc(C)o2)sc2c1CCC(C)C2 (stereo unspecified)	SKOV3 invasion inconclusive
COc1cc(=C2C=c3ccccc3=N2)[nH]c1=Cc1[nH]c(C)cc1C	none (no result: pS6 MEF inh, S16 F2sN tox, p53null 32C tox, p53null 39C kill, PMP22 txn)
COc1cc(C(=O)Nc2nc3c(s2)Cc2c(Br)ccc(OC)c2-3)cc(OC)c1OC	S16 F2sN tox 25µM, PMP22 txn inconclusive
O=C(Nc1c(Cl)cncc1Cl)c1ccc(OC(F)F)c(OCC2CC2)c1	none (no result: pS6 MEF inh, S16 F2sN tox, p53null 32C tox, p53null 39C kill, PMP22 txn)
CS(=O)(=O)c1ccc(Sc2nc3ccccc3s2)c([N+](=O)[O-])c1	p53null 32C tox 13µM (no result: pS6 MEF inh, S16 F2sN tox, p53null 39C kill, PMP22 txn, SKOV3 invasion)
Cc1ccc(N(CC(O)Cn2c3ccccc3c3ccccc32)S(=O)(=O)c2ccc(F)cc2)cc1 (stereo unspecified)	pS6 MEF inh inconclusive, S16 F2sN tox inconclusive, p53null 39C kill 11µM, PMP22 txn inconclusive, SKOV3 invasion inconclusive
COc1ccc(F)cc1S(=O)(=O)NCC(c1ccco1)S(=O)(=O)c1cccs1 (stereo unspecified)	S16 F2sN tox 13µM, PMP22 txn 9.5µM
COCCCn1c(=N)c(C(=O)NCC2CCCO2)cc2c(=O)n3cccc(C)c3nc21 (stereo unspecified)	none (no result: pS6 MEF inh, S16 F2sN tox, p53null 39C kill, PMP22 txn, SKOV3 invasion)
O=C(NCc1ccco1)c1ccc(Cn2c(SCc3ccc(F)cc3)nc3cccnc32)cc1	p53null 32C tox inconclusive, p53null 39C kill 13µM
CCc1ccc(NC(=O)N2CCN(c3nnc(C)c4c(C)n(-c5ccc(Cl)cc5)nc34)CC2)cc1	p53null 32C tox inconclusive, p53null 39C kill 20µM, PMP22 txn inconclusive
Cc1ccc(/C=C/C(=O)Nc2ccc(S(N)(=O)=O)cc2)o1	none
CCOC(=O)c1ccc(NC(=O)Nc2ccc3c(c2)OCCO3)cc1	none (no result: pS6 MEF inh, S16 F2sN tox, PMP22 txn, SKOV3 invasion)
C[C@@H]1C(=O)O[C@H]2CC34[C@H]5C[C@@H](C(C)(C)C)C36[C@H](OC(=O)[C@@H]6O)O[C@@]4(C(=O)O5)[C@]21O (stereo partly specified)	none (no result: pS6 MEF inh, S16 F2sN tox, p53null 32C tox, p53null 39C kill, PMP22 txn)
N=C1SC(=Cc2ccc(-c3ccc4c(c3)C(=O)NC4=O)o2)C(=O)N1c1ccc(Br)cc1	none (no result: pS6 MEF inh, S16 F2sN tox, p53null 32C tox, p53null 39C kill, PMP22 txn)
